Assay results from PubChem BioAssay (EPA / NIEHS).
Values joined by “and” are separate entries in the source; they are usually repeats but may differ in a detail not shown here. Equal values may be shown once. Where a structure was tested more than once in an assay, its records may differ in their call. Active and inactive are the calls of the source. The calls were made as follows: active = hit-call score of the fitted dose curve at least 0.9, where 1 is the maximum; inactive = score below 0.9.

Assays:
[1] = read-out: Vascular endothelial growth factor receptor 2 (Homo sapiens) (UniProt P35968); assay: BSK_4H_VEGFRII: BioMAP Diversity Plus: 4H Assay for Vascular endothelial growth factor receptor 2 (VEGFR2) Biomarker Activity (AID 2283031); settings: primary human endothelial cells (HUVEC); actives raise or lower the signal
How it was run: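 ELISA read-out of VEGFRII in primary human umbilical vein endothelium, taken 24 h after chemical treatment. Responses are expressed relative to DMSO, with bidirectional fitting.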

[2] = read-out: Human Leukocyte Antigen - DR isotype (HLADR), HLA-DRA (gene 3122); assay: BSK_BE3C_HLADR: BioMAP Diversity Plus: BE3C Assay for Human Leukocyte Antigen - DR isotype (HLADR) Biomarker Activity (AID 2283032); settings: primary human bronchial epithelial cells; actives raise or lower the signal
How it was run: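 Human primary bronchial epithelial cells in the BE3C system were exposed to chemicals for 24 h, after which HLA-DR levels were quantified by ELISA. Activity was fitted bidirectionally, gain or loss of signal, against DMSO as negative control and baseline.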

[3] = read-out: Vascular cell adhesion molecule 1 (VCAM1), VCAM1 (gene 7412); assay: BSK_4H_VCAM1: BioMAP Diversity Plus: 4H Assay for Vascular cell adhesion molecule 1 (VCAM1) Biomarker Activity (AID 2283033); settings: primary human endothelial cells (HUVEC); actives raise or lower the signal
How it was run: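 Primary human umbilical vein endothelial cells were exposed to chemicals for 24 h, after which VCAM-1 was quantified by ELISA. Responses were fitted bidirectionally against DMSO as negative control and activity baseline.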

[4] = read-out: Interferon-gamma inducible Protein 10 (IP10), CXCL10 (gene 3627); assay: BSK_BE3C_IP10: BioMAP Diversity Plus: BE3C Assay for Interferon-gamma inducible Protein 10 (IP10) Biomarker Activity (AID 2283034); settings: primary human bronchial epithelial cells; actives raise or lower the signal
How it was run: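 Human primary bronchial epithelial cells were exposed to chemicals for 24 hours, after which IP-10 levels were measured by ELISA. Data were fitted bidirectionally against DMSO, which served as the negative control and activity baseline.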

[5] = read-out: Monokine induced gamma interferon (MIG), CXCL9 (gene 4283); assay: BSK_BE3C_MIG: BioMAP Diversity Plus: BE3C Assay for Monokine induced gamma interferon (MIG) Biomarker Activity (AID 2283035); settings: primary human bronchial epithelial cells; actives raise or lower the signal
How it was run: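 MIG level was determined by ELISA after 24 h chemical treatment of primary human bronchial epithelial cells. Values were fitted bidirectionally with DMSO as the negative control and activity baseline.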

[6] = read-out: Transforming growth factor beta 1 (TGFb1), TGFB1 (gene 7040); assay: BSK_BE3C_TGFb1: BioMAP Diversity Plus: BE3C Assay for Transforming growth factor beta 1 (TGFb1) Biomarker Activity (AID 2283036); settings: primary human bronchial epithelial cells; actives raise or lower the signal
How it was run: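 Human primary bronchial epithelial cells (BE3C system) were dosed with chemical and TGF-b1 levels measured by ELISA at 24 h. Activity was fitted bidirectionally relative to DMSO negative control as baseline.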

[7] = read-out: Plasminogen activator inhibitor-1 (PAI1), SERPINE1 (gene 5054); assay: BSK_BE3C_PAI1: BioMAP Diversity Plus: BE3C Assay for Plasminogen activator inhibitor-1 (PAI1) Biomarker Activity (AID 2283037); settings: primary human bronchial epithelial cells; actives raise or lower the signal
How it was run: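 Human primary bronchial epithelial cells were exposed to chemical for 24 h, then PAI-1 was quantified by ELISA. Activity was fitted bidirectionally relative to the DMSO negative control baseline.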

[8] = read-out: urokinase plasminogen activator (uPA), PLAU (gene 5328); assay: BSK_BE3C_uPA: BioMAP Diversity Plus: BE3C Assay for urokinase plasminogen activator (uPA) Biomarker Activity (AID 2283038); settings: primary human bronchial epithelial cells; actives raise or lower the signal
How it was run: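 Bronchial epithelial cells (human, primary); chemical 24 h; uPA by ELISA; bidirectional fit vs DMSO. SRB (0.1%, after 10% TCA fixation, 560 nm) in parallel cultures for cytotoxicity.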

[9] = read-out: Interleukin-6 (IL6), IL6 (gene 3569); assay: BSK_CASM3C_IL6: BioMAP Diversity Plus: CASM3C Assay for Interleukin-6 (IL6) Biomarker Activity for (AID 2283040); settings: primary human coronary artery smooth muscle cells; actives raise or lower the signal
[10] = read-out: Interleukin-8 (IL8), CXCL8 (gene 3576); assay: BSK_CASM3C_IL8: BioMAP Diversity Plus: CASM3C Assay for Interleukin-8 (IL8) Biomarker Activity (AID 2283042); settings: primary human coronary artery smooth muscle cells; actives raise or lower the signal;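 also: IL-8 protein level quantified by ELISA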
[11] = read-out: Human Leukocyte Antigen - DR isotype (HLADR), HLA-DRA (gene 3122); assay: BSK_CASM3C_HLADR: BioMAP Diversity Plus: CASM3C Assay for Human Leukocyte Antigen - DR isotype (HLADR) Biomarker Activity (AID 2283043); settings: primary human coronary artery smooth muscle cells; actives raise or lower the signal;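 also: cell-surface HLA-DR protein level quantified by ELISA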
[12] = read-out: Macrophage colony-stimulating factor (MCSF), CSF1 (gene 1435); assay: BSK_CASM3C_MCSF: BioMAP Diversity Plus: CASM3C Assay for Macrophage colony-stimulating factor (MCSF) Biomarker Activity (AID 2283044); settings: primary human coronary artery smooth muscle cells; actives raise or lower the signal;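 also: M-CSF protein amount quantified by ELISA after 24 h exposure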
[13] = read-out: Low-density lipoprotein receptor (LDLR), LDLR (gene 3949); assay: BSK_CASM3C_LDLR: BioMAP Diversity Plus: CASM3C Assay for Low-density lipoprotein receptor (LDLR) Biomarker Activity (AID 2283045); settings: primary human coronary artery smooth muscle cells; actives raise or lower the signal;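 also: LDLR protein level on the cell surface quantified by ELISA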
[14] = read-out: Monocyte Chemoattractant Protein-1 (MCP1), CCL2 (gene 6347); assay: BSK_CASM3C_MCP1: BioMAP Diversity Plus: CASM3C Assay for Monocyte Chemoattractant Protein-1 (MCP1) Biomarker Activity (AID 2283046); settings: primary human coronary artery smooth muscle cells; actives raise or lower the signal;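 also: MCP-1 level quantified by ELISA 24 h after dosing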
[15] = BSK_CASM3C_Proliferation: Cell Proliferation Assessment in the BioMAP Diversity Plus: CASM3C Assay (AID 2283047); settings: primary human coronary artery smooth muscle cells;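 also: sulforhodamine B total protein stain as relative cell number at 560 nm; sub-confluent cells exposed 48 h before staining; fitted both ways against DMSO so gain or loss of cell number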
[16] = read-out: Monokine induced gamma interferon (MIG), CXCL9 (gene 4283); assay: BSK_CASM3C_MIG: BioMAP Diversity Plus: CASM3C Assay for Monokine induced gamma interferon (MIG) Biomarker Activity (AID 2283048); settings: primary human coronary artery smooth muscle cells; actives raise or lower the signal;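 also: MIG protein level measured by ELISA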
[17] = read-out: serum amyloid A (SAA), SAA1 (gene 6288); assay: BSK_CASM3C_SAA: BioMAP Diversity Plus: CASM3C Assay for serum amyloid A (SAA) Biomarker Activity (AID 2283049); settings: primary human coronary artery smooth muscle cells; actives raise or lower the signal;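 also: SAA protein level quantified by ELISA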
[18] = BSK_CASM3C_SRB: Viability Assessment in the BioMAP Diversity Plus: CASM3C Assay (AID 2283050); settings: primary human coronary artery smooth muscle cells;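 also: total protein by SRB staining as cytotoxicity measure in parallel cultures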
[19] = read-out: Urokinase-type plasminogen activator receptor (uPAR), PLAUR (gene 5329); assay: BSK_BE3C_uPAR: BioMAP Diversity Plus: BE3C Assay for Urokinase-type plasminogen activator receptor (uPAR) Biomarker Activity (AID 2283039); settings: primary human bronchial epithelial cells; actives raise or lower the signal
How it was run: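 Primary human bronchial epithelial cells were dosed with chemical and harvested 24 h later; uPAR was quantified by ELISA. Activity was fitted bidirectionally against DMSO as negative control and baseline.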

Measured: AC50

Cc1ccc2n[nH]nc2c1
inactive: [1] | [2] | [3] | [4] | [5] | [6] | [7] | [8] | [9] | [10] | [11] | [12] | [13] | [14] | [15] | [16] | [17] | [18]

CC(=O)O[C@]1(C(C)=O)CC[C@H]2[C@@H]3C[C@H](C)C4=CC(=O)CC[C@]4(C)[C@H]3CC[C@@]21C
active: [2] 10 µM | [9] 8.2 nM | [10] 8.2 nM | [13] 14.7 µM | [14] 604 nM | [17] 8.2 nM
inactive: [1] | [3] | [4] | [5] | [6] | [7] | [8] | [11] | [12] | [15] | [16] | [18]

C[C@H]1C[C@@H]2[C@H]([C@@H](O)C[C@@]3(C)[C@H]2CC[C@]3(O)C(=O)CO)[C@@]2(C)C=CC(=O)C=C12
active: [9] 352 nM and 321 nM | [10] 471 nM and 1.18 µM | [12] 150 nM | [14] 4620 nM | [17] 150 nM
inactive: [1] | [2] | [3] | [4] | [5] | [7] | [8] | [11] | [13] | [14] | [15] | [16] | [18]

O=P(c1ccccc1)(c1ccccc1)c1ccccc1
inactive: [1] | [2] | [3] | [4] | [5] | [6] | [7] | [8] | [9] | [10] | [11] | [12] | [13] | [14] | [15] | [16] | [17] | [18]

CNC[C@H](O)c1cccc(O)c1
inactive: [1] | [2] | [3] | [4] | [5] | [6] | [7] | [8] | [9] | [10] | [11] | [12] | [13] | [14] | [15] | [16] | [17] | [18]

CCCCC(CC)COCCC#N (stereo unspecified)
inactive: [1] | [2] | [3] | [4] | [5] | [6] | [7] | [8] | [9] | [10] | [11] | [12] | [14] | [15] | [16] | [17] | [18]
active: [13] 0.151 µM

O=C1OC2(c3cc(Br)c(O)c(Br)c3Oc3c2cc(Br)c(O)c3Br)c2c(Cl)c(Cl)c(Cl)c(Cl)c21
inactive: [9] | [10] | [11] | [12] | [13] | [15] | [16] | [17] | [18]
active: [2] 0.56 µM | [3] 4.23 µM | [4] 818 nM | [5] 2.49 µM | [6] 587 nM | [7] 563 nM | [8] 736 nM | [19] 840 nM | [14] 11.4 nM
